# Data from PMC7862700, “An all-to-all approach to the identification of sequence-specific readers for epigenetic DNA modifications on cytosine”.
# Assays:
# Test in all cases: DAPPL (digital affinity profiling via proximity ligation, sequencing); 10 mM Tris-HCl pH 7.5, 50 mM NaCl, 1 mM DTT, 4% glycerol, room temperature, 30 min; GST-TFs on glutathione beads, 16-mer random dsDNA library, 0.1% formaldehyde crosslink after washing; high values mean tight binding
# FLI1 = biological target: T1, FLI1 (Homo sapiens, UniProt Q01543 1-452); conditions: protein: recombinant; tags: N-terminal GST; dsDNA, one strand shown
# T1 sequence: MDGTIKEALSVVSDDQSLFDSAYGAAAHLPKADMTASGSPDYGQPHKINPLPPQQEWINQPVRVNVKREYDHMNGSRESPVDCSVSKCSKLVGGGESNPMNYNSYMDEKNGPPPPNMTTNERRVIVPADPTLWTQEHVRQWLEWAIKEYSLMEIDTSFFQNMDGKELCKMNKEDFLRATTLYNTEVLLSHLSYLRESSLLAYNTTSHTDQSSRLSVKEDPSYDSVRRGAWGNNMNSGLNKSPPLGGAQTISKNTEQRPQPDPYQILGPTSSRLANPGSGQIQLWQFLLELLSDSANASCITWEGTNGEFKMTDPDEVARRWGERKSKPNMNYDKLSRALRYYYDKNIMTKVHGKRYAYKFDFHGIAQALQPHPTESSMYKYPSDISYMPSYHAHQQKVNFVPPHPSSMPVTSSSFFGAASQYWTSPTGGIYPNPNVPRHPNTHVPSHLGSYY
# How it was run: (§1)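 Beads coated with glutathione captured GST-fused human transcription factors that had been expressed in yeast, and the factors were then given DNA barcodes and pooled with a tag-only sample. The pools were incubated with 200 nmole of a random double-stranded 16-mer DNA library in Tris/NaCl/DTT/glycerol buffer for 30 min at room temperature, washed, crosslinked with 0.1% formaldehyde and proximity-ligated with BsaI/T4 ligase at 37 °C for 1 h. PCR amplification and Illumina NextSeq500 sequencing came last. Binding signal is each hexamer's read frequency for a factor divided by its frequency for the tag-only sample.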
# ELK1 = biological target: T2, ELK1 (Homo sapiens, UniProt P19419 1-428); conditions: protein: recombinant; tags: N-terminal GST; dsDNA, one strand shown
# T2 sequence: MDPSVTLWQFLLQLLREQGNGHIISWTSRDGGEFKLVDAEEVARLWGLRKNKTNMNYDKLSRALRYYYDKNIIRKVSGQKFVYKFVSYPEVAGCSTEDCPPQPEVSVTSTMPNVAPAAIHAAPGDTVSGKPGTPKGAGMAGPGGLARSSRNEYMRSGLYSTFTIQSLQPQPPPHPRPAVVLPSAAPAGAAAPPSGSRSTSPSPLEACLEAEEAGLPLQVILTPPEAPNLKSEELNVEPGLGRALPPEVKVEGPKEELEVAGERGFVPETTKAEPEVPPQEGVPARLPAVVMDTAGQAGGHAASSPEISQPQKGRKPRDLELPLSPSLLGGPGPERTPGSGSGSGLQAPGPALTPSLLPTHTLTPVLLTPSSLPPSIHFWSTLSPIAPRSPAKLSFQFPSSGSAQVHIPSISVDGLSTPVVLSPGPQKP
# How it was run: as §1
# GABPA = biological target: T3, GABPA (Homo sapiens, UniProt Q06546 1-454); conditions: protein: recombinant; tags: N-terminal GST; dsDNA, one strand shown
# T3 sequence: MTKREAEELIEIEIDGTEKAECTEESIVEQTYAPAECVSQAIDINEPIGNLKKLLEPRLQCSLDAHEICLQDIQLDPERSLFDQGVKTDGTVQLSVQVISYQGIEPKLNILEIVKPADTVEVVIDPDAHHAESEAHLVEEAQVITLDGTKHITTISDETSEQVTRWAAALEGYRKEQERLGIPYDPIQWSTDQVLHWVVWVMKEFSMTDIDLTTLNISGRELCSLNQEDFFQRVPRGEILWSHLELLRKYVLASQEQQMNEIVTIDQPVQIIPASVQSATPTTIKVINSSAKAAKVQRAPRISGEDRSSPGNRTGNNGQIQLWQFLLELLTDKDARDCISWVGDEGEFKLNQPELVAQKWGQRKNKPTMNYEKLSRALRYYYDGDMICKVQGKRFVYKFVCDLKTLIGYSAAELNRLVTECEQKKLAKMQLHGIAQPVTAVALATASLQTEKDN
# How it was run: as §1
# ERG = biological target: T4, ERG (Homo sapiens, UniProt P11308 1-479); conditions: protein: recombinant; tags: N-terminal GST; dsDNA, one strand shown
# T4 sequence: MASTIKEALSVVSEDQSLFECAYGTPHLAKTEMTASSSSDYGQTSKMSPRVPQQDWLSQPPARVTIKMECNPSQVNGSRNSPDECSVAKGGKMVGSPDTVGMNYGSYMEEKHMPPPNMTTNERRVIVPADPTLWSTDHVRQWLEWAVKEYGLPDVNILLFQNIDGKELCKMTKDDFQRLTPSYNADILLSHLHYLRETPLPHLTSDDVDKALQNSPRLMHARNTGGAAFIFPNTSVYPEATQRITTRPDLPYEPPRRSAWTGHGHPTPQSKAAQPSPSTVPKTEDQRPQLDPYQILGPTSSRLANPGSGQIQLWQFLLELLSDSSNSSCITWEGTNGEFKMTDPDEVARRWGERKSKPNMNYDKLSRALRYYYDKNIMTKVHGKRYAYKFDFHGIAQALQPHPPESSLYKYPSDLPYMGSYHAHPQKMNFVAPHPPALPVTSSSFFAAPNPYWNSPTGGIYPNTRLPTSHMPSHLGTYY
# How it was run: as §1
# ELF1 = ELF1 (Homo sapiens, UniProt P32519 1-619); conditions: protein: recombinant; tags: N-terminal GST; dsDNA, one strand shown
# Sequence of ELF1 (P32519 whole entry): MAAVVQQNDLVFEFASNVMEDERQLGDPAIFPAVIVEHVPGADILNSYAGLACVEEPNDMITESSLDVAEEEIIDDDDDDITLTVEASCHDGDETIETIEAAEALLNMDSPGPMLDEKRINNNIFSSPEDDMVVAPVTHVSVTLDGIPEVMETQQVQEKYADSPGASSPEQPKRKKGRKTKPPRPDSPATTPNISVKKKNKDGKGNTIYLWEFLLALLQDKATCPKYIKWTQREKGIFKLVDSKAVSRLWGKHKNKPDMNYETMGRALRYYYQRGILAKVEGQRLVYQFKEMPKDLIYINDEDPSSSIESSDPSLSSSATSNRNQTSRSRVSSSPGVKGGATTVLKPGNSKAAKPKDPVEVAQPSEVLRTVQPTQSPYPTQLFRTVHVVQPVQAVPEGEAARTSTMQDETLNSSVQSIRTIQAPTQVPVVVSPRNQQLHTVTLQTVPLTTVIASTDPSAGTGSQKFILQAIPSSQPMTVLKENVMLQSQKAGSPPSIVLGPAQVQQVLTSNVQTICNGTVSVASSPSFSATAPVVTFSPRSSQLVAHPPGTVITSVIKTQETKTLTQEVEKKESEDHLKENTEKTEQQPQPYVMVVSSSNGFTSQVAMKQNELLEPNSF
# How it was run: as §1
# EHF = biological target: T5, EHF (Homo sapiens, UniProt Q9NZC4 1-300); conditions: protein: recombinant; tags: N-terminal GST; dsDNA, one strand shown
# T5 sequence: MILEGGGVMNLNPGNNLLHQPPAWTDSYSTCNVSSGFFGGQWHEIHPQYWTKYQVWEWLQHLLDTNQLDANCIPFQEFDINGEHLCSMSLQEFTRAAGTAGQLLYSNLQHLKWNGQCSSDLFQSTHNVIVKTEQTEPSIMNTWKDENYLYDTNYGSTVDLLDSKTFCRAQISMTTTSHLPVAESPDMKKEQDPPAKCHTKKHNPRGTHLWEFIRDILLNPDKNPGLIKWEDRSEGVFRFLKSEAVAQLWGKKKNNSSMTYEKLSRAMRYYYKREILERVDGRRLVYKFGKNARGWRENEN
# How it was run: as §1
# SPI1 = SPI1 (Homo sapiens, UniProt P17947 1-270); conditions: protein: recombinant; tags: N-terminal GST; dsDNA, one strand shown
# How it was run: as §1
# SPIB = SPIB (Homo sapiens, UniProt Q01892 1-262); conditions: protein: recombinant; tags: N-terminal GST; dsDNA, one strand shown
# Sequence of SPIB (Q01892 whole entry): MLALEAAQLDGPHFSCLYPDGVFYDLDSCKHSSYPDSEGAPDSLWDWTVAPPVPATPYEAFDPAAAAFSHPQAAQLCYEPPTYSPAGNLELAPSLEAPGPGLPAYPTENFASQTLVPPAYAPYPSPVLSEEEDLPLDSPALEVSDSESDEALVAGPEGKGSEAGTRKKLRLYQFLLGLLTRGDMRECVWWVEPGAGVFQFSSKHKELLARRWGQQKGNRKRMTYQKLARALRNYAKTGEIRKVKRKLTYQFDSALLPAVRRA
# How it was run: as §1
# ELK3 = biological target: T6, ELK3 (Homo sapiens, UniProt P41970 1-407); conditions: protein: recombinant; tags: N-terminal GST; dsDNA, one strand shown
# T6 sequence: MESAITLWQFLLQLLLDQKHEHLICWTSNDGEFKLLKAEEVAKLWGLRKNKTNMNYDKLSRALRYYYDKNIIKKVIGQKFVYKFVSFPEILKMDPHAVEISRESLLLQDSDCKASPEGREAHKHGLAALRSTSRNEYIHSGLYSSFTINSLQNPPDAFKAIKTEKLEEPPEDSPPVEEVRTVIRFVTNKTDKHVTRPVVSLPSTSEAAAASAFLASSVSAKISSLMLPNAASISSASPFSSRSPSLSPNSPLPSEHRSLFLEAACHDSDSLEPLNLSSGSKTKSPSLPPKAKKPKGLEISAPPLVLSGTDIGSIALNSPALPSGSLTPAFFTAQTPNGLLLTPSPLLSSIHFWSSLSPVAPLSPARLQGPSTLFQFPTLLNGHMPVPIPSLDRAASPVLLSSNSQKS
# How it was run: as §1
# FEV = biological target: T7, FEV (Homo sapiens, UniProt Q99581 1-238); conditions: protein: recombinant; tags: N-terminal GST; dsDNA, one strand shown
# T7 sequence: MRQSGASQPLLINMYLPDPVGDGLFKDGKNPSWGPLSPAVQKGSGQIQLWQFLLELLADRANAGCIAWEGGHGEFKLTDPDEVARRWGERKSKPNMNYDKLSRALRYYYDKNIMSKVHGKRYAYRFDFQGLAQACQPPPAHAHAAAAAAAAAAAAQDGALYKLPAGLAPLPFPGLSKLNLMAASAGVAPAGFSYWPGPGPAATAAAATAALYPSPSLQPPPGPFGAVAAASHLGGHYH
# How it was run: as §1
# ETV5 = ETV5 (Homo sapiens, UniProt P41161 1-510); conditions: protein: recombinant; tags: N-terminal GST; dsDNA, one strand shown
# Sequence of ETV5 (P41161 whole entry): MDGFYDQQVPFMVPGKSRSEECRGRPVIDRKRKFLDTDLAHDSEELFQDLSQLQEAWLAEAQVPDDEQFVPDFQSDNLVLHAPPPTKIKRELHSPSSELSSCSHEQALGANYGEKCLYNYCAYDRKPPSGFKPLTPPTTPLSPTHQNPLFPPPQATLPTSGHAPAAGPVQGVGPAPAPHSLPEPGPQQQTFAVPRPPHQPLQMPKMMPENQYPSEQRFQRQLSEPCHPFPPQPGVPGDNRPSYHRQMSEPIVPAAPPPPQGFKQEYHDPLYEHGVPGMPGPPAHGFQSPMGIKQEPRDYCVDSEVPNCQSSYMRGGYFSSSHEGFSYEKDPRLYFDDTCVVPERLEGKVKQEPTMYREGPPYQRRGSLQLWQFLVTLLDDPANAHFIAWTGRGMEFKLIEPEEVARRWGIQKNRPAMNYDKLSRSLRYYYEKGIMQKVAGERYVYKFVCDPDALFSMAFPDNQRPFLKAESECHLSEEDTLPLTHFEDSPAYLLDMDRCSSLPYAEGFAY
# How it was run: as §1
# HSF1 = HSF1 (Homo sapiens, UniProt Q00613 1-529); conditions: protein: recombinant; tags: N-terminal GST; chain copies: 3; dsDNA, one strand shown
# Sequence of HSF1 (Q00613 whole entry): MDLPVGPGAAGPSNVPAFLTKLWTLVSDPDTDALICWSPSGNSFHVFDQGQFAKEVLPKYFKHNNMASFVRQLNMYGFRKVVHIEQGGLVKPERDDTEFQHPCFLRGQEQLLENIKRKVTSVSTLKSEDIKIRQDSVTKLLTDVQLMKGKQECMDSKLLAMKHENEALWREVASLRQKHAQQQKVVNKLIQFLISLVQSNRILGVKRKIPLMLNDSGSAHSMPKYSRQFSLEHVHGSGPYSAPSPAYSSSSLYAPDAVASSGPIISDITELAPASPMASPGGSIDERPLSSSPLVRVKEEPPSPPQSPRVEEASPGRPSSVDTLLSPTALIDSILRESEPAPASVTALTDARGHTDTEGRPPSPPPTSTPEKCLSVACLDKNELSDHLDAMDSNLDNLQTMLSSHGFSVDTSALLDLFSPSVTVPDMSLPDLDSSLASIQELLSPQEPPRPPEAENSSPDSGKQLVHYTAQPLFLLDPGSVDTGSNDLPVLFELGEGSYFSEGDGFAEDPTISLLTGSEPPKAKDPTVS
# How it was run: as §1
# SPIC = biological target: T8, SPIC (Homo sapiens, UniProt Q8N5J4 1-248); conditions: protein: recombinant; tags: N-terminal GST; dsDNA, one strand shown
# T8 sequence: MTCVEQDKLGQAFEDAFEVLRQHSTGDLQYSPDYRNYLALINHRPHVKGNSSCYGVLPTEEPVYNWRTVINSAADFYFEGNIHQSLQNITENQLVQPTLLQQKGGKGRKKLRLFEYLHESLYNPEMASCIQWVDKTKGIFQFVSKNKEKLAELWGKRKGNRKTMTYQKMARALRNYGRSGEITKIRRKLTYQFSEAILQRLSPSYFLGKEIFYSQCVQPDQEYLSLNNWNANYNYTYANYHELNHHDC
# How it was run: as §1
# ELF4 = ELF4 (Homo sapiens, UniProt Q99607 1-663); conditions: protein: recombinant; tags: N-terminal GST; dsDNA, one strand shown
# Sequence of ELF4 (Q99607 whole entry): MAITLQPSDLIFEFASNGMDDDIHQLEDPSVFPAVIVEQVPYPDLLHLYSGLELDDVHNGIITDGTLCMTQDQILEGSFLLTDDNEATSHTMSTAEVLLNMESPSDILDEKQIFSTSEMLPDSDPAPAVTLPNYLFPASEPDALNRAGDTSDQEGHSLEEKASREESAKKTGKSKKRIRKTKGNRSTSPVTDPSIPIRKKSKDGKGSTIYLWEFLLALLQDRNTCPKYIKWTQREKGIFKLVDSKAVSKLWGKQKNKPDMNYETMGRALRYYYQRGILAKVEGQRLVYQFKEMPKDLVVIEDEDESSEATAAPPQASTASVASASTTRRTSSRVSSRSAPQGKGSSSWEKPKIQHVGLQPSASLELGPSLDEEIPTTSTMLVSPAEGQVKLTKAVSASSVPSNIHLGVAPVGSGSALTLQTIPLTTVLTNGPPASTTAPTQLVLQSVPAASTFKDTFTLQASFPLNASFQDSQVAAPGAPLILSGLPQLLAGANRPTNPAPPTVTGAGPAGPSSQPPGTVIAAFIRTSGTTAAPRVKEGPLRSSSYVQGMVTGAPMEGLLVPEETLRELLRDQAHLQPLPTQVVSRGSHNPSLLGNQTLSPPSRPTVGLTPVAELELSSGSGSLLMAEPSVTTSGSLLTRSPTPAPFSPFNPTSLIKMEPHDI
# How it was run: as §1
# ELK4 = biological target: T9, ELK4 (Homo sapiens, UniProt P28324-2 1-405); conditions: protein: recombinant; tags: N-terminal GST; dsDNA, one strand shown
# T9 sequence: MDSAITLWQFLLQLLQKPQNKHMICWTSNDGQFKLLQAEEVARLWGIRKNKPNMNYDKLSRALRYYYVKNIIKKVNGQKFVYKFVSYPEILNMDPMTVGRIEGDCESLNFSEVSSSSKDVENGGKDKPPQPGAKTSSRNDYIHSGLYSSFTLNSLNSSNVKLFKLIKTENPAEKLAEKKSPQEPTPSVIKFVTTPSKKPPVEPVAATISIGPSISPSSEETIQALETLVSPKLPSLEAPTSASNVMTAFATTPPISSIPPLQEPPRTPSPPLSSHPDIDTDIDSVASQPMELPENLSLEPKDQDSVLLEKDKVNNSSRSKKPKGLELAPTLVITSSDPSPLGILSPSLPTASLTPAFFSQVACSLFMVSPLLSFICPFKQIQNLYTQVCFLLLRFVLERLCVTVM
# How it was run: as §1
# ETV2 = biological target: T10, ETV2 (Homo sapiens, UniProt O00321 1-342); conditions: protein: recombinant; tags: N-terminal GST; dsDNA, one strand shown
# T10 sequence: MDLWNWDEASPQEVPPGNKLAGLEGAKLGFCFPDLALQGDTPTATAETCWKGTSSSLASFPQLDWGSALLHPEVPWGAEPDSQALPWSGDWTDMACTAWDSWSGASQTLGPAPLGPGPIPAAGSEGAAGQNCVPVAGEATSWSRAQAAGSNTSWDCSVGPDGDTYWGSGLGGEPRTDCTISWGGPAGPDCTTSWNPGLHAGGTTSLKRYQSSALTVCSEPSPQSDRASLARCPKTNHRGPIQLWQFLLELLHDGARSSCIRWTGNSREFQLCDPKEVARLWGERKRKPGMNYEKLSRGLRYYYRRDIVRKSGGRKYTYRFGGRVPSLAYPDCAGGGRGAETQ
# How it was run: as §1
# ELF3 = biological target: T11, ELF3 (Homo sapiens, UniProt P78545 1-371); conditions: protein: recombinant; tags: N-terminal GST; dsDNA, one strand shown
# T11 sequence: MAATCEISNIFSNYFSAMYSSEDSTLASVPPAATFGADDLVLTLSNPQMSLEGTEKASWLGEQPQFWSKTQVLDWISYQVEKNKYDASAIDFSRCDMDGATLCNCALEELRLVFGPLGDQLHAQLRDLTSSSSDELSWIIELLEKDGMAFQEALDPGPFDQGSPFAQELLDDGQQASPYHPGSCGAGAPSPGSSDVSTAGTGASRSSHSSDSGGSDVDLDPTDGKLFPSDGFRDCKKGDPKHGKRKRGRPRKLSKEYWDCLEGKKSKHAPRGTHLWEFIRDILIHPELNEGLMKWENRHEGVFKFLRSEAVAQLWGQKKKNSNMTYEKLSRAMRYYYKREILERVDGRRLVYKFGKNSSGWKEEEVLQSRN
# How it was run: as §1
# CRX = CRX (Homo sapiens, UniProt O43186 1-299); conditions: protein: recombinant; tags: N-terminal GST; dsDNA, one strand shown
# Sequence of CRX (O43186 whole entry): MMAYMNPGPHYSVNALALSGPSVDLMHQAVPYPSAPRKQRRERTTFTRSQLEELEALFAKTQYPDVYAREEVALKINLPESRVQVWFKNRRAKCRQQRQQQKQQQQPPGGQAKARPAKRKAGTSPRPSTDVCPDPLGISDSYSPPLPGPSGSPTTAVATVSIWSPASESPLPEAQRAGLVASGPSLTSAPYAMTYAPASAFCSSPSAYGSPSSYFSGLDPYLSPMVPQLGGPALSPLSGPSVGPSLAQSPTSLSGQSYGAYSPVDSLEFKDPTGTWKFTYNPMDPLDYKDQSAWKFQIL
# How it was run: as §1
# ETV1 = ETV1 (Homo sapiens, UniProt P50549 1-477); conditions: protein: recombinant; tags: N-terminal GST; dsDNA, one strand shown
# Sequence of ETV1 (P50549 whole entry): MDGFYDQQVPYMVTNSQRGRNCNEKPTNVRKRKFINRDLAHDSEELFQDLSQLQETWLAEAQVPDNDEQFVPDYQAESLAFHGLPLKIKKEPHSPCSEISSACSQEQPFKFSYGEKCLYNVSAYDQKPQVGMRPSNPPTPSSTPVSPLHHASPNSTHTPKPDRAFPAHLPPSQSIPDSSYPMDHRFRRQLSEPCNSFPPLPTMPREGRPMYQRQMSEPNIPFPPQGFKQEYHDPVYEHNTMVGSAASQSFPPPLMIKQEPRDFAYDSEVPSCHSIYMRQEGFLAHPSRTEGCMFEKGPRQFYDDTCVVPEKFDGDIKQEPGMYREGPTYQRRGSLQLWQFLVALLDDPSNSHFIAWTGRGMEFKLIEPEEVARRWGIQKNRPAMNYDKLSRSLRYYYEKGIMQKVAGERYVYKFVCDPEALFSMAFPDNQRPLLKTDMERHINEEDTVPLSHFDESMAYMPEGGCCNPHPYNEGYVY
# How it was run: as §1
sequence,measurement,setting,value
CTATAC,binding signal,FLI1,"1.28 fold enrichment (6-mer frequency, TF over GST control)"
same,binding signal,ELK1,"1.22 fold enrichment (6-mer frequency, TF over GST control)"
same,binding signal,GABPA,"1.35 fold enrichment (6-mer frequency, TF over GST control)"
same,binding signal,ERG,"1.24 fold enrichment (6-mer frequency, TF over GST control)"
same,binding signal,ELF1,"1.31 fold enrichment (6-mer frequency, TF over GST control)"
same,binding signal,EHF,"1.21 fold enrichment (6-mer frequency, TF over GST control)"
same,binding signal,SPI1,"1.21 fold enrichment (6-mer frequency, TF over GST control)"
same,binding signal,SPIB,"1.16 fold enrichment (6-mer frequency, TF over GST control)"
same,binding signal,ELK3,"1.21 fold enrichment (6-mer frequency, TF over GST control)"
same,binding signal,FEV,"1.3 fold enrichment (6-mer frequency, TF over GST control)"
same,binding signal,ETV5,"1.22 fold enrichment (6-mer frequency, TF over GST control)"
same,binding signal,HSF1,"1.14 fold enrichment (6-mer frequency, TF over GST control)"
same,binding signal,SPIC,"1.21 fold enrichment (6-mer frequency, TF over GST control)"
same,binding signal,ELF4,"1.29 fold enrichment (6-mer frequency, TF over GST control)"
same,binding signal,ELK4,"1.07 fold enrichment (6-mer frequency, TF over GST control)"
same,binding signal,ETV2,"1.4 fold enrichment (6-mer frequency, TF over GST control)"
same,binding signal,ELF3,"1.24 fold enrichment (6-mer frequency, TF over GST control)"
same,binding signal,CRX,"1.19 fold enrichment (6-mer frequency, TF over GST control)"
same,binding signal,ETV1,"1.29 fold enrichment (6-mer frequency, TF over GST control)"
